Vaccinia Venus: vaccinia inhibition (Venus reporter); Vaccinia virus Venus reporter expression, fluorescence; 330,000 tested, 0.46% active; Potency, µM (series often up to 36.5 µM), inactives show top-dose activity change, negative = inhibition, hits mostly inhibitors; calls by dose curve; tested in A549 cells; also: potency is read from the fitted curve at half-maximal effect; nearly all actives have a fitted effect of over 30% in size
FMDV antiviral: blocks foot and mouth disease virus; FMDV antiviral cell-based qHTS; Potency, µM (top dose mostly 57.9 µM), inactives show at the highest dose activity change, negative = inhibition, usual class: inhibitors; 410,000 tested, 1.2% active; calls by dose curve; tested in HEK293T cells; also: read-out not given here; potency is read from the fitted curve at half-maximal effect; nearly all actives have a fitted effect of over 45% in size
VACV mCherry inh: inhibitors of vaccinia virus infection (mCherry reporter signal); Vaccinia virus mCherry reporter infection, fluorescence; 310,000 tested, 0.63% active; Potency, µM (highest dose often 36.5 µM), without a hit: at the top dose activity change, negative = inhibition, most hits filed as inhibitors; calls by dose curve; tested in A549 cells; also: potency is read from the fitted curve at half-maximal effect; nearly all actives have a fitted effect of over 35% in size
Giardia FBPA inh: Giardia lamblia aldolase inhibition; A8B2U2; purified Giardia FBPA; Potency, µM (titrated, usually from 59.6 µM), for the others: at the top dose activity, negative = inhibition, usual class: inhibitors; 290,000 tested, 0.71% active; also: potency is read from the fitted curve at half-maximal effect; nearly all actives have a fitted effect of over 55% in size
Target sequence (A8B2U2 whole entry, looked up): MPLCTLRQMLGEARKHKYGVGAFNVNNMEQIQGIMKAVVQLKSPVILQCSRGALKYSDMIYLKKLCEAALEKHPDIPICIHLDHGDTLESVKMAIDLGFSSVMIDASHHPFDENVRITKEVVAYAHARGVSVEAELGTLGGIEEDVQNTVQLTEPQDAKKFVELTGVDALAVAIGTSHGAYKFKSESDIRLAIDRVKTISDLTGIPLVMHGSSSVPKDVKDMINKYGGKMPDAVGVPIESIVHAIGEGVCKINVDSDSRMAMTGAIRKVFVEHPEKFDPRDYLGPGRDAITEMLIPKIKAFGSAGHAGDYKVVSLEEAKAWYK
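Giardia FBPA (40 nM reagent) was preincubated 10 min at RT with compound (up to 57.5 uM final), then substrate plus GAPDH/TPI/NAD/arsenate coupling system with diaphorase/resazurin was added; resorufin fluorescence (525/598 nm) was read after 20 min.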
HCV inh: HCV inhibition; Huh7.5.1 HCVcc-Cre infection, luciferase reporter, 44 h; Potency, µM (doses to about 41.8 µM), for inactives: at the highest dose activity change, negative = inhibition, most hits filed as inhibitors; 340,000 tested, 3.4% active; AID 651820; also: potency is read from the fitted curve at half-maximal effect
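Antiviral activity was scored by luciferase reporter output from cells infected with HCVcc-Cre (~0.5 moi) in presence of compound, 44 h infection period, cells seeded 1,000/well 4 h prior.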
HCMV antiviral: blocks human cytomegalovirus replication | HFF cells, HCMV-luciferase reporter, 72 h; active compounds read low | activity change, negative = inhibition, % at 57.5 µM | 410,000 tested, 4.5% active; in the data active = activity change below about -60%; inconclusive = no clear call, values can overlap the other calls; inactive = above about -39%
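Steps: HFFs plated, 16 h 37C; compounds added; HCMV-luciferase added to MOI 1 PFU/cell; 72 h 37C; OneGlo reagent, 5 min room temperature; luminescence read, normalized to controls.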
* marks the source's active call; other numbers are inactive results; i = inactive; ? = inconclusive; . = no result shown. A selection: hits, their analogues and other compounds. The true share with any hit is near 7.5%. Unless noted, calls follow the shape of the dose curve; as a rule, active = well fitted curve in the direction sought with a large enough effect; inconclusive = small, poorly fitted or top-dose-only effect, or another doubt; inactive = no such curve, though single readings can be large; an effect the other way counts as inactive or inconclusive. % is scaled to controls: 0 for no effect and ±100 for the full control effect.

SMILES	Vaccinia Venus	FMDV antiviral	VACV mCherry inh	Giardia FBPA inh	HCV inh	HCMV antiviral
CS(=O)(=O)N1CCC(C(=O)N2CCN(c3cccc(Cl)c3)CC2)CC1	-14.0%	-11.5%	-2.2%	3.3%	12.8%	-33.4
COc1cc(C(C[N+](=O)[O-])c2c(C)cc3ccccn23)ccc1O (stereo not given)	4.3%	22.4µM*	-1.2%	-27.4%	?	-64.4*
CN(CC(O)COC(c1ccccc1)c1ccccc1)C1CCCCC1 (stereo not given)	-22.2%	-24.2%	-14.7%	-3.9%	-14.1%	?
CN1CCN(Cc2nc3ccccc3c(=O)n2Cc2nc(-c3ccc([N+](=O)[O-])cc3)cs2)CC1	10µM*	-12.7%	10µM*	-18.7%	?	?
CCCCNC(=O)C(NC(=O)c1ccc2ccccc2c1)C(=O)c1ccccc1 (stereo not given)	-14.1%	4.9%	-22.8%	.	.	-63.8*
O=C(CCc1nnc(Cc2c[nH]c3ccccc23)o1)NCC1CC12CCCCC2 (stereo not given)	-13.0%	-8.8%	-5.2%	1.1%	16.0%	62.4
O=C(COc1ccc(Cl)cc1)OCc1cc(=O)n2nc(C3CCCCC3)sc2n1	5.6%	-4.2%	-6.8%	.	.	7.2
Cc1c([N+](=O)[O-])c2ccc(O)cc2n1-c1ccccc1	.	-2.3%	.	-4.3%	?	-67.7*
CCC1CCCCN1C(=O)CCNC(=O)Cn1cnc2ccccc2c1=O (stereo not given)	0.4%	-14.2%	-9.3%	6.1%	6.8%	-15.6
O=C(NCc1ccco1)c1ccc2c(c1)N(Cc1ccccc1)C(=O)c1ccccc1S2	-7.7%	-4.3%	-11.2%	.	.	-35.3
O=c1/c(=C\c2cc([N+](=O)[O-])cc([N+](=O)[O-])c2O)sc2nc3ccccc3n12	-14.9%	5.6%	i	15.8µM*	-12.3%	.
O=C1C=CN(S(=O)(=O)c2ccc(Cl)cc2)C(c2cccs2)C1 (stereo not given)	.	.	.	.	.	24.9
CCOc1ccc(CCNC(=O)c2cc3sc(Cl)cc3n2C)cc1OCC	-8.1%	-16.2%	-5.9%	-5.4%	7.08µM*	-9.5
COc1ccc(OCC(=O)N2CCN(C(=O)c3ccc(OC)c(OC)c3)CC2)cc1	1.5%	15.5%	-3.5%	.	.	22.1
Cc1ccc(C2C(/C=C3/SC(=S)NC3=O)=C(c3cccs3)Oc3ccccc32)cc1 (stereo not given)	-20.8%	.	-9.6%	9.3%	?	-60.8*
Oc1c(Cl)cc(CN2CCOCC2)c2cccnc12	.	-25.1%	.	.	2.51µM*	-99.2*
CC(C)(C)C1CCCCC1NC(=O)c1ccncc1 (stereo not given)	-9.1%	12.1%	i	11.2%	16.7%	46.5
COc1cc(OC)c(N(C)S(=O)(=O)c2cccc(C(=O)OCC(=O)N(C)Cc3ccccc3)c2)cc1Cl	.	-3.4%	.	.	11.2µM*	-63.2*
CCCN(CCC)CCNC(=O)C1(O)c2ccccc2NC(=O)N1c1cccc(OC)c1 (stereo not given)	.	-6.1%	.	2.9%	11.7%	?
CCOC(=O)N1CCC(NC(=O)c2cc(S(=O)(=O)N3CCCCC3)ccc2F)CC1	-6.7%	39.2%	i	2.4%	-6.2%	-2.0
CCCCN1CC(COCc2ccccc2)Oc2cccc(Oc3ccccc3)c2S1(=O)=O (stereo not given)	-24.5%	13.7%	-4.8%	.	2.51µM*	0.7
Cc1ccc(NC(=O)/C=C/c2ccc([N+](=O)[O-])s2)c(C)c1	107.9%	12.6µM*	-11.9%	1.9%	?	-101.0*
Cc1c(Cl)cccc1NC(=O)CN1C(=O)COc2ccc(S(=O)(=O)N3CCOCC3)cc21	-11.2%	4.4%	-9.2%	.	.	-21.1
Cc1nn(-c2ccccc2)c(C)c1/C=N/NC(=O)c1cc(C23CC4CC(CC(C4)C2)C3)[nH]n1	?	?	-5.6%	3.4%	10µM*	1.6
O=C(NCCN1CCOCC1)c1cc2ccccc2oc1=O	-10.2%	27.4%	i	1.9%	3.16µM*	-20.2
SMILES	Vaccinia Venus	FMDV antiviral	VACV mCherry inh	Giardia FBPA inh	HCV inh	HCMV antiviral
CC(C)CN(C(=O)CN1CCOCC1)c1c(N)n(CC(C)C)c(=O)[nH]c1=O	0.3%	-22.1%	-20.5%	2.8%	3.8%	-72.3*
COc1cc(NC(=O)c2cc3cc4ccc(C)cc4nc3o2)cc(OC)c1OC	?	3.16µM*	?	.	.	-40.0
Cc1ccc(Sc2cc(C(=O)NCCCN(C)C)c3ccccc3n2)cc1	?	-2.4%	i	11.5%	?	-39.1
COc1ccc(NC(=O)[C@H](Cc2c[nH]c3ccccc23)NC(=O)[C@@H]2Cc3ccccc3CN2)cc1	14.1%	-4.2%	?	?	?	.
O=C(CSc1ncnc2sccc12)Nc1ccc(S(=O)(=O)N2CCOCC2)cc1	?	?	?	.	7.9%	-27.2
COc1ccc2[nH]cc(CCN=C(NC(=O)c3ccccc3OC)Nc3nc(C)cc(C)n3)c2c1	-25.4%	?	?	.	.	-95.8*
Oc1c(I)cc(Cl)c2cccnc12	-17.0%	-29.1%	-28.7%	9.6%	?	30.8
Clc1ccc(CSc2ncn[nH]2)cc1	-7.2%	28.8%	i	-10.0%	-1.9%	-3.4
CN(C)CCCCOc1ccc(Br)cc1Cl	-1.5%	1.5%	-3.5%	-25.2%	10µM*	14.2
CN(C)c1ccc(/C=N/NC2=NS(=O)(=O)c3ccccc32)cc1	-6.8%	5.6%	i	?	4.3%	?
CSc1ncc(Cl)c(C(=O)Nc2ccc(S(=O)(=O)N3CCC(C)CC3)cc2)n1	-18.6%	?	-29.9%	.	.	-76.5*
CC1(c2nnc(-c3cccc(Cl)c3)o2)CC(c2cccc([N+](=O)[O-])c2)=NO1 (stereo not given)	-18.1%	-21.9%	?	6.6%	7.94µM*	-11.3
COc1ccc(/C=N/NC(=O)CC2N=C(Cc3ccccc3)NNC2=O)cc1OC (stereo not given)	-12.8%	-9.4%	-0.3%	2.2%	-5.4%	39.5
C=CCNC(=O)c1ccc(CN(c2ccc(OCC)cc2)S(=O)(=O)c2ccc(C)cc2)cc1	.	-2.2%	.	4.4%	11.2µM*	-6.9
Cc1ccc(NC(=O)CSc2nc3c(cc2C#N)C(=O)CCC3)cc1S(=O)(=O)N(C)C	9.0%	?	-13.9%	1.3%	?	-69.2*
CC(=NNC(=S)SCc1ccccc1)c1ccccn1	?	?	10µM*	.	0.316µM*	-96.5*
CC(C)Cn1c(N)c(C(=O)COC(=O)C2Cc3ccccc3CN2S(C)(=O)=O)c(=O)n(C)c1=O (stereo not given)	-19.9%	-14.9%	-10.5%	.	11.2µM*	-27.8
CC(C)(C)C(=O)N1CCN(c2ccnc3cc(Cl)ccc23)CC1	.	?	.	2.2%	?	-98.2*
COc1ccccc1NC(=O)COn1nnc2ccc(S(=O)(=O)N3CCOCC3)cc21	-21.0%	-14.0%	-23.9%	-1.0%	?	-62.8*
CCOC(=O)c1c(NC(=O)C2CCCCC2)sc2c1CCN(C(C)C)C2	-8.0%	0.0%	i	?	7.94µM*	8.0
CC(=O)c1c(C)[nH]c(C(=O)CSc2ncnc3sc(-c4ccccc4)cc23)c1C	-20.0%	0.0%	-24.7%	-1.4%	?	-77.3*
Cc1ccc(CNC(=O)c2ccc(N3CCc4ccccc43)c([N+](=O)[O-])c2)cc1	-14.1%	5.6%	-21.0%	-11.0%	6.31µM*	?
